Test results from PubChem BioAssay (NCI).
“And” between values parts separate entries of the source, which are not always exact repeats. Identical values can stand only once. About 83,000 compounds went through this panel and 20% of them were active in at least one assay; those are over-represented in the sample as a whole.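 Negative percent growth values reflect cell death: -40 means 40% of the cells present at the start died, and -100 means all died.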 Values without a mark were called inactive. The source made the active and inactive calls. How the source made its calls: active means growth percent below 10; inactive means the rest.

Each compound was assayed on MDA-MB-468 breast (assay: NCI-60 one-dose screen, 48 h (100 = growth as untreated, 0 = no growth, -100 = all killed)). Conditions: 10 µM unless noted.

SMILES | growth
c1csc(-c2cnc3nonc3n2)c1 | 67.5%
CC(=O)c1ccc(C)c(N)c1 | 104%
COc1ccc(/C=N/NC(=O)c2[nH]c3ccc(Br)cc3c2-c2ccccc2)s1 | -24% (active)
C=C1C(=O)O[C@H]2[C@H]1CC/C(COC(=O)C(=O)c1c[nH]c3ccc(Cl)cc13)=C\CC[C@@]1(C)O[C@@H]21 | -67.3% (active)
CNS(=O)(=O)Nc1nccc(Cc2c(C)c3ccc(Oc4ncccn4)cc3oc2=O)c1F | 62.9%
Cc1cc(-c2cc(C)c(N)cc2C)c(C)cc1N | 61%
CCOC(=O)c1cc2c(n(C)c1=O)-c1cnn(-c3ccc(OC)cc3)c1CC2 | 93.2%
Cc1[nH]c(C(=O)Nc2ccccc2OC2CCN(CCN3CCOCC3)CC2)c(Cl)c1Cl | 91.6%
C[C@@H](Nc1ncnc2ccc(-c3cnc(Cl)c(NS(C)(=O)=O)c3)cc12)c1ccccc1 | 30.8%
NC(=O)c1c(NC(=O)COC(=O)Cc2ccccc2F)sc2c1CCC2 | 112%
COc1cc(C(=O)/C=C/c2cccnc2Nc2ccccc2)cc(OC)c1OC | -93.8% (active)
O=C(O)C1CN(c2cccc(Cl)c2)N(c2cccc(Cl)c2)C1=O (stereo not given) | 78.7%
CC1(C)N=C(N)N=C(N)N1c1ccc(OCC(=O)Nc2ccccc2)c(Cl)c1 | 56.8%
c1ccc2c(-c3c[nH]c4ccccc34)c3c(cc2c1)[nH]c1ccccc13 | 53.8%
CCC(CC)C(=O)OC(C)COc1ccc(C(C)(C)C)cc1 (stereo not given) | 94.6%
N=c1c(S(=O)(=O)c2ccccc2)cc2c(=O)n3ccccc3nc2n1CC1CCCO1 (stereo not given) | 121%
Cn1c(=O)n(-c2ccc(C(C)(C)C#N)cc2)c2c3cc(-c4cnc5ccccc5c4)ccc3ncc21 | -24.6% (active) and -48.4% (active)
COC(=O)[C@]12CC[C@@H](C)[C@H](C)[C@@H]1C1=CC[C@@H]3[C@@]4(C)C(C#N)=CC(C)=C4CC[C@@]3(C)[C@]1(C)CC2 | 76.7%
CN(C)c1ncnc2c1nnn2C1OC(CO)C(O)C1O (stereo not given) | -26.5% (active)
O=C(OCC(O)(CO)C(=O)NC12CC3CC(CC(C3)C1)C2)c1ccc(Cl)cc1 (stereo not given) | 100%

SMILES | growth
Brc1ccc(-c2cn3ccnc3c(-c3ccc(Br)cc3)n2)cc1 | 33.2%
COC(=O)/C=C1/SC(=Nc2ccc([N+](=O)[O-])cc2)N(CCc2c[nH]c3ccccc23)C1=O | 86%
CCCCCCCCCCN=C(c1ccc(N(C)C)cc1)c1ccc(N(C)C)cc1 | -8.69% (active)
O=C1c2ccccc2C(=O)c2c1cccc2-n1nnc2ccccc21 | 109%
C=C1C(=O)O[C@H]2[C@H]1CC/C(Cn1cc(-c3ccc(F)cc3)nn1)=C\CC[C@@]1(C)O[C@@H]21 | -53.1% (active)
O=C(c1ccccc1)C1OC1c1ccc([N+](=O)[O-])cc1 (stereo not given) | 29.2%
Cc1nc2sc(C(=O)Nc3ccccc3)c(N)c2cc1C(=O)/C=C/c1ccccc1 | 2.08% (active)
CC(=O)Oc1ccccc1C(=O)Nc1ccc(C(=O)/C=C/c2cccs2)cc1 | 109%
COc1cc(OC)c(/C=C/S(=O)(=O)Cc2cnc(OC)c(N)c2)c(OC)c1 | 23.6%
O=C1c2ccccc2C(=O)c2cc(Cn3c[n+](Cc4ccc5ccccc5c4)c4ccccc43)ccc21 | -27.6% (active)
O=C(C[Si](CC(=O)c1cccc(C(F)(F)F)c1)CC(=O)c1cccc(C(F)(F)F)c1)c1cccc(C(F)(F)F)c1 | 91%
Cc1ccc2nc(-c3ccc(N=Cc4ccccc4O)cc3)sc2c1 | 86.4%
O=C(CN1N=C(c2ccc(F)cc2)CCC1=O)Nc1nccs1 | 94.6%
COc1cc(Br)c(-c2nc(-c3ccccc3)c(-c3ccccc3)n2Cc2ccccc2)cc1OC | 54%
O=C(/C=C/c1c(Cl)nc2sccn12)c1nccs1 | 75.7%
CCNc1nnnn1CC | 101%
COc1ccc(/C=N/C2=C(C#N)C(c3ccc(OC)cc3)c3ccc4ccccc4c3O2)cc1 (stereo not given) | 38.2%
CC1(C)CC[C@]2(CO)CC[C@]3(C)[C@H](CC[C@@H]4[C@@]5(C)CC[C@H](O)C(C)(C)[C@@H]5CC[C@]43C)[C@H]2[C@H]1O | 101%
CNC(=O)c1cc(-n2ccc3cc(NC(=O)Nc4ccc(N5CCN(C)CC5)c(C(F)(F)F)c4)ccc32)ccn1 | 59.7%
O=C(NCc1ccccc1)Nc1ccccc1CNc1nc(Nc2ccc(OCCN3CCCC3)cc2)ncc1Cl | 74.5%
